# Experimental data reported in the antibiotic and cytotoxicity screens of Wong et al. (2023).
# The campaign covered roughly 39,000 compounds. About 3,300 (8.5%) were called active. For the sample, actives were picked, then their nearest neighbours and some compounds at random.
# System: HepG2
# Assay: cytotoxicity call (relative viability < 0.9)
# Details: 10 µM
row,SMILES,cytotoxicity call
1,C[C@H](CO)N1C[C@H](C)[C@H](CN(C)Cc2ccc3c(c2)OCO3)OCCCC[C@H](C)Oc2ccc(NC(=O)NC3CCCCC3)cc2C1=O,active
2,Clc1ccc(/C=N/Cc2ccc(-c3cccs3)s2)cc1,active
3,C[C@H]1CN([C@@H](C)CO)C(=O)c2cccc(NS(=O)(=O)c3cn(C)cn3)c2O[C@H]1CN(C)S(C)(=O)=O,inactive
4,C[C@H]1CN([C@@H](C)CO)C(=O)Cc2cc(NC(=O)Nc3ccc(C(F)(F)F)cc3)ccc2O[C@@H]1CN(C)CC1CCCCC1,inactive
5,CCOc1ccc(C(=O)Nc2ccc(S(=O)(=O)N3CCCC[C@@H]3c3cccnc3)cc2)cc1OCC,inactive
6,Cc1ccccc1S(=O)(=O)N1C[C@@H](O)COC[C@@H]2O[C@H](CC(=O)N3CCC(Cc4ccccc4)CC3)CC[C@H]21,inactive
7,C[C@@H]1CN([C@H](C)CO)C(=O)c2cccc(NC(=O)c3ccncc3)c2O[C@@H]1CN(C)Cc1ccc2c(c1)OCO2,inactive
8,C[C@@H]1CCCCO[C@H](CN(C)C(=O)Nc2ccc(F)cc2)[C@H](C)CN([C@@H](C)CO)C(=O)c2cc(NS(=O)(=O)c3ccc(Cl)cc3)ccc2O1,inactive
9,C[C@@H]1CCCCO[C@H](CN(C)C(=O)Nc2ccc(F)cc2)[C@H](C)CN([C@H](C)CO)C(=O)c2cc(NS(=O)(=O)c3ccc(Cl)cc3)ccc2O1,inactive
10,Cc1noc(C)c1S(=O)(=O)Nc1ccc2c(c1)C(=O)N([C@@H](C)CO)C[C@H](C)[C@@H](CN(C)Cc1ccc(Cl)c(Cl)c1)OCCCC[C@H](C)O2,inactive
11,C[C@@H]1CCCCO[C@H](CN(C)C(=O)Nc2ccc(C(F)(F)F)cc2)[C@H](C)CN([C@@H](C)CO)C(=O)c2cc(NS(=O)(=O)c3ccc(F)cc3)ccc2O1,active
12,CCCCCS(=O)(=O)CCCCCCCCCCn1c(-c2ccc(O)cc2)c(C)c2cc(O)ccc21,active
13,C[C@@H]1CN([C@@H](C)CO)C(=O)c2cccc(NS(C)(=O)=O)c2O[C@H]1CN(C)C(=O)Nc1ccc2c(c1)OCO2,inactive
14,C[C@@H]1CN([C@@H](C)CO)C(=O)CCCn2nncc2CO[C@@H]1CN(C)C(=O)Nc1ccc2c(c1)OCCO2,inactive
15,Cc1noc(C)c1NC(=O)Nc1ccc2c(c1)C(=O)N([C@H](C)CO)C[C@H](C)[C@@H](CN(C)S(=O)(=O)c1ccccc1)O2,inactive
16,C[n+]1c2cc(N)ccc2cc2ccc(N)cc21.[Cl-],active
17,O=C(C[C@@H]1C[C@H]2c3cc(NC(=O)NC4CCCC4)ccc3O[C@H]2[C@@H](CO)O1)NCc1ccc(-c2ccccc2)cc1,inactive
18,COc1ccc(S(=O)(=O)N(C)C[C@H]2OCCCC[C@@H](C)Oc3ccc(NC(=O)CCCCCC(=O)Nc4ccccc4N)cc3C(=O)N([C@H](C)CO)C[C@H]2C)cc1,inactive
19,C[C@H]1CN([C@@H](C)CO)C(=O)c2cc(C#Cc3ccccc3)cnc2O[C@H]1CN(C)S(=O)(=O)c1ccccc1F,inactive
20,C[C@H]1CN([C@@H](C)CO)C(=O)Cc2cc(NC(=O)Nc3ccc(F)cc3)ccc2O[C@H]1CN(C)S(=O)(=O)c1ccc(Oc2ccccc2)cc1,active
21,C[C@@H]1CN([C@H](C)CO)C(=O)c2cc(NS(=O)(=O)c3ccc(Cl)cc3)ccc2O[C@@H](C)CCCCO[C@@H]1CN(C)Cc1ccncc1,inactive
22,C[C@H]1CN([C@@H](C)CO)S(=O)(=O)c2ccc(-c3cccc(C(=O)N(C)C)c3)cc2O[C@@H]1CN(C)C(=O)Cc1ccccn1,inactive

row,SMILES,cytotoxicity call
1,COCCOC(=O)N1C(=O)[C@@]2(c3cc(C#CCNC(N)=O)ccc31)[C@H](c1ccc(O)cc1)N1[C@H](c3ccccc3)[C@H](c3ccccc3)OC(=O)[C@H]1[C@@H]2C(=O)N1CCc2cc(OC)c(OC)cc2C1,inactive
2,CNC[C@@H](O)c1ccc(O)c(O)c1,inactive
3,CNC[C@@H]1Oc2ccc(NC(=O)Cn3cnnn3)cc2CC(=O)N([C@@H](C)CO)C[C@H]1C,active
4,Nc1nc(=O)[nH]cc1NC(=O)c1ccccc1,inactive
5,CS(=O)(=O)Nc1ccc2c(c1)C(=O)NC2=O,inactive
6,Cc1ccc(S(=O)(=O)N(C)C[C@@H]2OCCCC[C@H](C)Oc3ccc(NS(=O)(=O)c4ccc(F)cc4)cc3C(=O)N([C@@H](C)CO)C[C@@H]2C)cc1,active
7,CCS(=O)(=O)Nc1ccc2c(c1)C(=O)N(C)C[C@H](OC)[C@@H](C)CN(CCC(F)(F)F)[C@@H](C)CO2,inactive
8,O=C(NO)c1ccc(-c2cn(CC(=O)N3CCOCC3)nn2)s1,inactive
9,COc1ccc(NC(=O)N(C)C[C@@H]2OCCCC[C@@H](C)Oc3ccc(NC(=O)Nc4ccc(F)cc4)cc3C(=O)N([C@H](C)CO)C[C@H]2C)cc1,inactive
10,C[C@H](CO)N1C[C@H](C)[C@@H](CN(C)Cc2ccc(Oc3ccccc3)cc2)Oc2ccc(NC(=O)Cc3ccccc3)cc2C1=O,inactive
11,COc1ccc(NC(=O)Nc2cccc3c2O[C@@H](CN(C)Cc2ccc(C(F)(F)F)cc2)[C@@H](C)CN([C@@H](C)CO)C3=O)cc1,inactive
12,C[C@H](CO)N1C[C@H](C)[C@H](CN(C)C(=O)NC2CCCCC2)Oc2ccc(NC(=O)Nc3ccc(C(F)(F)F)cc3)cc2CC1=O,inactive
13,O=S1(=O)[C@@H]2C[C@H]3C=CC2(CN1C1CC1)O3,inactive
14,Clc1ccc(Cn2ccnc2)cc1,inactive
15,Cc1ccc(S(=O)(=O)N2C[C@H](O)COC[C@H]3O[C@@H](CC(=O)NCc4ccc(Cl)c(Cl)c4)CC[C@@H]32)cc1,active
16,C[C@@H]1CN([C@H](C)CO)C(=O)CCCn2nncc2CO[C@H]1CN(C)S(=O)(=O)c1cn(C)cn1,inactive
17,C[C@H](CO)N1C[C@H](C)[C@@H](CN(C)Cc2ccc(-c3ccccc3)cc2)Oc2ccc(NC(=O)Cn3cnnn3)cc2CC1=O,inactive
18,C[N+](C)(C)CC(O)CC(=O)[O-] (centres undefined),active
19,C[C@H](CO)N1C[C@H](C)[C@@H](CN(C)Cc2ccc(Cl)c(Cl)c2)Oc2ccc(NS(=O)(=O)c3ccc(F)cc3)cc2CC1=O,inactive
20,C[C@@H]1CN([C@@H](C)CO)C(=O)c2cc(Br)cnc2O[C@H]1CN(C)Cc1ccccc1C(=O)O,inactive
21,C[C@@H]1CN([C@@H](C)CO)C(=O)c2cc(NC(=O)Nc3ccc(C(F)(F)F)cc3)ccc2O[C@H]1CN(C)Cc1ccncc1,active
22,COc1ccc(S(=O)(=O)Nc2cccc3c2O[C@H](CN(C)Cc2ccc(Oc4ccccc4)cc2)[C@H](C)CN([C@H](C)CO)C3=O)cc1,inactive

row,SMILES,cytotoxicity call
1,COc1ccccc1CN(C)C[C@H]1OCc2ccccc2-c2c(n(C)c3ccccc23)C(=O)N([C@H](C)CO)C[C@@H]1C,active
2,C[C@H](CO)N1C[C@H](C)[C@@H](CN(C)C(=O)Nc2cccc3ccccc23)Oc2ccc(NS(=O)(=O)c3cccs3)cc2C1=O,inactive
3,Cc1nc2c(=O)n(C)c(=O)n(C)c2nc1Cl,active
4,COc1cc([C@@H]2c3cc4c(cc3[C@@H](O[C@@H]3O[C@@H]5CO[C@@H](C)O[C@H]5[C@H](O)[C@H]3O)[C@H]3COC(=O)[C@H]23)OCO4)cc(OC)c1O,active
5,COc1ccc(NC(=O)N(C)C[C@@H]2Oc3ncc(C#CCN(C)C)cc3C(=O)N([C@@H](C)CO)C[C@@H]2C)cc1,inactive
6,C[C@@H]1CCCCO[C@H](CN(C)C(=O)Nc2ccc(C(F)(F)F)cc2)[C@@H](C)CN([C@H](C)CO)C(=O)c2cc(NC(=O)CCCCCC(=O)Nc3ccccc3N)ccc2O1,inactive
7,CCS(=O)(=O)N1CC[C@]2(CC1)CN([C@H](CO)c1[nH]c3cc(ccc3c12)OC)C(=O)c1ccc(cc1)F,inactive
8,C[C@@H]1CN([C@@H](C)CO)C(=O)c2c(c3ccccc3n2C)-c2ccccc2CO[C@@H]1CN(C)Cc1ccc(C(F)(F)F)cc1,inactive
9,C[C@@H]1CN([C@H](C)CO)C(=O)Cc2cc(NC(=O)c3ccncc3)ccc2O[C@H]1CN(C)Cc1ccc(-c2ccccc2)cc1,inactive
10,Cc1noc(C)c1S(=O)(=O)N(C)C[C@@H]1OCCCC[C@H](C)Oc2ccc(NC(=O)Nc3ccc(C(F)(F)F)cc3)cc2C(=O)N([C@H](C)CO)C[C@@H]1C,active
11,COc1ccc(S(=O)(=O)Nc2ccc3c(c2)C(=O)N([C@@H](C)CO)C[C@H](C)[C@H](CN(C)Cc2ccc(Cl)c(Cl)c2)O3)cc1,inactive
12,COC(=O)C1=C2CC[C@H](CO)NC(=O)N[C@H](Cc3ccccc3)C(=O)NCc3cn(nn3)C[C@@H](Cc3ccccc3)NC(=O)c3oc(c(C(=O)OC)c3C(=O)OC)CC[C@H](CO)NC(=O)N[C@H](Cc3ccccc3)C(=O)NCc3cn(nn3)C[C@@H](Cc3ccccc3)NC(=O)C(=C1C(=O)OC)O2,inactive
13,COc1ccc(S(=O)(=O)N(C)C[C@@H]2Oc3ccc(NS(=O)(=O)c4ccccc4)cc3C(=O)N([C@H](C)CO)C[C@H]2C)cc1,inactive
14,COc1ccc(N)cn1,inactive
15,C[C@@H]1CN([C@@H](C)CO)C(=O)c2cc(NC(=O)Nc3ccc(F)cc3)ccc2O[C@@H](C)CCCCO[C@H]1CN(C)C(=O)CCCN(C)C,inactive
16,Cn1nc(CNc2ncccn2)c2c1CNCC2,inactive
17,COc1ccc(S(=O)(=O)Nc2ccc3c(c2)CC(=O)N([C@@H](C)CO)C[C@H](C)[C@@H](CN(C)C(=O)NC(C)C)O3)cc1,inactive
18,C[C@@H]1CN([C@@H](C)CO)C(=O)c2cc(NC(=O)Nc3ccc(C(F)(F)F)cc3)ccc2O[C@H]1CN(C)Cc1ccc(C(=O)Nc2ccccc2N)cc1,active
19,CCCCCCCCCCCCCCCC[N+](C)(C)CCN(Cc1ccc(OC)cc1)c1ncccn1,active
20,C[C@H](CO)N1C[C@H](C)[C@H](CN(C)C(=O)Nc2cccc3ccccc23)OCCCC[C@H](C)Oc2ccc(NS(=O)(=O)c3ccc(Cl)cc3)cc2C1=O,inactive
